Each structure is given as a SMILES string. Results filed as inconclusive are left out. Some compounds were tested as several samples or in several runs, with calls that do not always agree. Activity calls are given as the source filed them. Rule for the calls, unless noted: active = hit-call score of the fitted dose curve at least 0.9, where 1 is the maximum; inactive = score below 0.9.

Read-out in assay [1]: Human Leukocyte Antigen - DR isotype (HLADR), HLA-DRA (gene 3122)
Put plainly: BSK_3C_HLADR: BioMAP Diversity Plus: 3C Assay for Human Leukocyte Antigen - DR isotype (HLADR) Biomarker Activity (AID 2283019).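 For outcome: ELISA of cell-surface HLA-DR on HUVEC 24 h after dosing.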 Conditions: primary human endothelial cells (HUVEC); actives raise or lower the signal. In a few lines:
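Endothelial cells from human umbilical vein are treated with test chemical; after 24 h, HLA-DR levels are measured by ELISA. Data are fitted in both directions using DMSO as the baseline.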

The nature of assay [2]: BSK_3C_Vis: BioMAP Diversity Plus: 3C Assay for Morphology Visualization (AID 2283025).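 For AC50: light microscopy image of cell morphology used as background control.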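 Note: fitted both ways so gain or loss versus DMSO counts.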 Conditions: primary human endothelial cells (HUVEC). In a few lines:
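Chemicals were added to primary human umbilical vein endothelium, cells were incubated 24 h, and morphology was then visualized by light microscopy. Gain or loss of signal was fitted bidirectionally relative to DMSO.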

Read-out in assay [3]: Vascular endothelial growth factor receptor 2 (Homo sapiens) (UniProt P35968)
Put plainly: BSK_4H_VEGFRII: BioMAP Diversity Plus: 4H Assay for Vascular endothelial growth factor receptor 2 (VEGFR2) Biomarker Activity (AID 2283031).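 For AC50: cell-surface VEGFR2 protein level quantified by ELISA.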 Conditions: primary human endothelial cells (HUVEC); actives raise or lower the signal. An outline of the steps: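 VEGFRII levels on human vascular endothelial primary cells were determined by ELISA at 24 hours post-dosing, with gain- or loss-of-signal fitted against DMSO controls.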

Read-out in assay [4]: Transforming growth factor beta 1 (TGFb1), TGFB1 (gene 7040)
Put plainly: BSK_BE3C_TGFb1: BioMAP Diversity Plus: BE3C Assay for Transforming growth factor beta 1 (TGFb1) Biomarker Activity (AID 2283036). To be noted: primary human bronchial epithelial cells; actives raise or lower the signal. In a few lines:
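Primary human lung bronchial epithelial cells; compound exposure 24 h; TGF-b1 by ELISA; bidirectional fit, DMSO baseline. Parallel SRB total-protein staining for cytotoxicity.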

Read-out in assay [5]: Interleukin-8 (IL8), CXCL8 (gene 3576)
Put plainly: BSK_CASM3C_IL8: BioMAP Diversity Plus: CASM3C Assay for Interleukin-8 (IL8) Biomarker Activity (AID 2283042).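 Note: IL-8 protein level quantified by ELISA.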 Conditions: primary human coronary artery smooth muscle cells; actives raise or lower the signal.

Read-out in assay [6]: Monokine induced gamma interferon (MIG), CXCL9 (gene 4283)
Put plainly: BSK_CASM3C_MIG: BioMAP Diversity Plus: CASM3C Assay for Monokine induced gamma interferon (MIG) Biomarker Activity (AID 2283048).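 Note: MIG protein level measured by ELISA.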 To be noted: primary human coronary artery smooth muscle cells; actives raise or lower the signal.

Read-out in assay [7]: Urokinase-type plasminogen activator receptor (uPAR), PLAUR (gene 5329)
Put plainly: BSK_CASM3C_uPAR: BioMAP Diversity Plus: CASM3C Assay for Urokinase-type plasminogen activator receptor (uPAR) Biomarker Activity (AID 2283054).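 Note: cell-surface uPAR protein level quantified by ELISA.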 Conditions: primary human coronary artery smooth muscle cells; actives raise or lower the signal.

Read-out in assay [8]: Intercellular Adhesion Molecule 1 (ICAM1), ICAM1 (gene 3383)
Put plainly: BSK_KF3CT_ICAM1: BioMAP Diversity Plus: KF3CT Assay for Intercellular Adhesion Molecule 1 (ICAM1) Biomarker Activity (AID 2283067). Conditions: primary human keratinocytes with fibroblasts; actives raise or lower the signal. An outline of the steps: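 Dose the keratinocyte/fibroblast co-culture, wait 24 h, measure ICAM-1 by ELISA, then fit increases or decreases against DMSO. Cytotoxicity is checked in parallel cultures by SRB total-protein staining.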

Read-out in assay [9]: Transforming growth factor beta 1 (TGFb1), TGFB1 (gene 7040)
Put plainly: BSK_KF3CT_TGFb1: BioMAP Diversity Plus: KF3CT Assay for Transforming growth factor beta 1 (TGFb1) Biomarker Activity (AID 2283072). To be noted: primary human keratinocytes with fibroblasts; actives raise or lower the signal. An outline of the steps:
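Primary human skin cells (keratinocytes, foreskin fibroblasts) were co-cultured, exposed to test chemical and sampled at 24 h. TGF-b1 levels were measured by ELISA and fitted bidirectionally relative to DMSO.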

Read-out in assay [10]: C-C motif chemokine 2 (Homo sapiens) (UniProt P13500)
Put plainly: BSK_KF3CT_MCP1: BioMAP Diversity Plus: KF3CT Assay for Monocyte Chemoattractant Protein 1 (MCP1/CCL2) Biomarker Activity (AID 2283073). Conditions: primary human keratinocytes with fibroblasts; actives raise or lower the signal. An outline of the steps: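 Keratinocytes and foreskin fibroblasts were co-cultured, dosed with chemical, and sampled 24 h later. MCP-1 was quantified by ELISA, and the endpoint was analyzed with bidirectional fitting using DMSO as negative control.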

Read-out in assay [11]: Vascular cell adhesion molecule 1 (VCAM1), VCAM1 (gene 7412)
Put plainly: BSK_LPS_VCAM1: BioMAP Diversity Plus: LPS Assay for Vascular cell adhesion molecule 1 (VCAM1) Biomarker Activity (AID 2283086). Conditions: primary human HUVEC with PBMC; actives raise or lower the signal. In a few lines:
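HUVEC + PBMC co-culture, LPS system; compound 24 h; VCAM-1 by ELISA; bidirectional fit vs DMSO control; parallel SRB (0.1%, TCA-fixed, 560 nm) for cytotoxicity.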

Read-out in assay [12]: CD40, CD40 (gene 958)
Put plainly: BSK_SAg_CD40: BioMAP Diversity Plus: SAg Assay for CD40 Biomarker Activity (AID 2283088). Conditions: primary human HUVEC with PBMC; actives raise or lower the signal. An outline of the steps: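 Fluorescence ELISA read-out of CD40 from umbilical vein endothelium plus peripheral blood mononuclear cells, sampled 24 h after dosing. Values come from bidirectional curve fitting with DMSO as baseline.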

Assay [13] is described as follows: BSK_SAg_PBMCCytotoxicity: PBMC Cytotoxicity Assessment in the BioMAP Diversity Plus: SAg Assay (AID 2283093).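 For AC50: PBMC superantigen activated with SEB plus TSST-1 one hour after compound addition.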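 Note: PBMC viability measured as Alamar Blue reduction fluorescence at 546/580 nm; fitted both ways against DMSO so a hit may be loss or gain of signal.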 Conditions: primary human HUVEC with PBMC. An outline of the steps:
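Compound added to 75,000 PBMC/well for 1 h; SEB and TSST-1 then added at 20 ng/mL final each; 90 h incubation; Alamar Blue 6 h; read 546/580 nm ex/em. Activity fitted bidirectionally relative to DMSO baseline.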

Read-out in assay [14]: Interleukin-8 (IL8), CXCL8 (gene 3576)
Put plainly: BSK_SAg_IL8: BioMAP Diversity Plus: SAg Assay for Interleukin-8 (IL8) Biomarker Activity (AID 2283094). To be noted: primary human HUVEC with PBMC; actives raise or lower the signal. In a few lines:
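ELISA read-out of IL-8 in a primary human vascular co-culture (umbilical vein endothelium plus PBMC), taken 24 h after compound addition. Values derive from bidirectional fits against DMSO negative controls.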

Assay [15] can be described thus: BSK_SAg_SRB: Viability Assessment in the BioMAP Diversity Plus: SAg Assay (AID 2283096).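 Note: cells read one day after compound addition; hits may be either gain or loss of signal compared with DMSO.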 To be noted: primary human HUVEC with PBMC. An outline of the steps:
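Total protein by sulforhodamine B staining, 24 h after dosing, in HUVEC–PBMC co-culture; DMSO-referenced bidirectional fitting.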

Assay [16] in a line: BSK_BT_Bcell_Proliferation: Viability Assessment in the BioMAP Diversity Plus: BT Assay for B cell Proliferation (AID 2284227). To be noted: primary human B cells with PBMC. In a few lines: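 Human B cells co-cultured with PBMC were dosed with test chemicals and relative cell number was quantified by SRB staining at 72 h. Cells were fixed in 10% TCA, stained with 0.1% SRB and read at 560 nm. Activity was fitted in the positive direction against DMSO.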

Read-out in assay [17]: Interleukin 6 (IL6), IL6 (gene 3569)
Put plainly: BSK_BT_xIL6: BioMAP Diversity Plus: BT Assay for Interleukin 6 (IL6) Biomarker Activity (AID 2284228). To be noted: primary human B cells with PBMC. An outline of the steps:
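Chemical added to human B cell/PBMC co-culture → 24 h → supernatant IL-6 by Luminex xMAP → fit vs DMSO baseline, upward direction.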

Read-out in assay [18]: Interleukin 17A (IL17A), IL17A (gene 3605)
Put plainly: BSK_BT_xIL17A: BioMAP Diversity Plus: BT Assay for Interleukin 17A (IL17A) Biomarker Activity (AID 2284229). To be noted: primary human B cells with PBMC. In a few lines:
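Chemicals were added to a human B cell and PBMC co-culture. After 24 h, secreted IL-17A was measured with Luminex xMAP. Curves were fitted in the positive direction, with DMSO wells as baseline.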

Read-out in assay [19]: Collagen IV, COL4A1 (gene 1282)
Put plainly: BSK_MyoF_CollagenIV: BioMAP Diversity Plus: MyoF Assay for Collagen IV Biomarker Activity (AID 2284247). Conditions: primary human lung fibroblasts. An outline of the steps: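 Steps: dose human lung fibroblasts; culture 24 h; quantify Collagen IV by ELISA; fit increase versus DMSO control. Parallel SRB total-protein staining (0.1% SRB after 10% TCA fixation, 560 nm) tracks overt cytotoxicity.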

Assay [20] is described as follows: CCTE_Harrill_HTTr_CellCount_MCF7: CCTE's Cell Proliferation Assessment for the High-Throughput Transcriptomics (HTTr) Platform, Harrill Lab (AID 2284012; active = hit-call score of the fitted dose curve at least 0.9, where 1 is the maximum;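 note: cells exposed to compound for six hours; intended direction is loss of nuclei count meaning fewer cells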). An outline of the steps: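 Chemicals in eight-point dilution series are added to MCF-7 cells for six hours, nuclei are stained with Hoechst and imaged, and per-well nuclei counts are fitted in both directions relative to DMSO controls.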

Regarding `CC(=O)/C=C/c1ccccc1`, the concentration at half-maximal activity (AC50) (as a rule, the midpoint of the concentration-response curve, whichever way the signal moves) is 26.9 µM (active) in [1]; 20 µM (active) in [11]; 26.1 µM (active) in assay [16]; 20 µM (active) in [17]; 20 µM (active) in assay [18]. Further, the outcome in assay [2], in assay [3], in assay [4], in [5], in assay [6] and in assay [7] was inactive. The result in assay [8], in [9], in assay [10], in [12], in [13] and in [14] was inactive. Moreover, the outcome in assay [15] and in [19] was inactive.

For the molecule `O=CNC(N1CCN(C(NC=O)C(Cl)(Cl)Cl)CC1)C(Cl)(Cl)Cl` (stereo not given), the outcome in assay [20] was inactive.

For `CC(=O)C=Cc1ccccc1`, the molecule was classed as inactive in assay [20].

With `Cl/C=C\CCl`, the result in assay [20] was inactive.

With `COC(C)(C)CCC[C@H](C)C/C=C/C(C)=C/C(=O)OC(C)C`, the AC50 in assay [1] is 28.3 µM (active); in [2], 37.4 µM (active); in assay [3], 32 µM (active); in [6] it was 29.9 µM (active); in assay [7], 31.2 µM (active); in [9], 15.3 µM (active). Also, the AC50 in [11] is 27.4 µM (active); in [12], 26.8 µM (active); in assay [13] it was 29.7 µM (active); in [15], 33.3 µM (active); in assay [16] it was 28.8 µM (active); in assay [17], 20 µM (active). Moreover, the concentration at half-maximal activity (AC50) in [18] is 13.4 µM (active). For the same molecule, the result in assay [4], in assay [5], in assay [8], in assay [10], in assay [14] and in assay [19] was inactive.

`COCC(=O)N(c1c(C)cccc1C)N1CCOC1=O`: the outcome in [1], in assay [2], in assay [3], in assay [4], in assay [5] and in [6] was inactive. The result in assay [7], in [8], in assay [9], in [10], in assay [11] and in assay [12] was inactive. In addition, the outcome in assay [13], in [14], in assay [15], in assay [16], in [17] and in [18] was inactive. For the same molecule, the outcome in assay [19] was inactive.

Regarding `Cc1ccc(N(SC(F)(Cl)Cl)S(=O)(=O)N(C)C)cc1`, the molecule was classed as inactive in assay [20].

`Cc1ccc(OP(=O)(Oc2ccc(C)cc2)Oc2ccc(C)cc2)cc1` (tested in a mixture with another compound): the half-maximal activity concentration (AC50) in assay [1] is 20 µM (active); in assay [2] it was 37.5 µM (active); in assay [7], 1.11 µM (active); in assay [9] it was 4.81 µM (active); in assay [12] it was 20 µM (active); in assay [14], 10.6 µM (active). Moreover, the AC50 in assay [15] was 20 µM (active); in [17], 13.2 µM (active); in assay [18], 14.1 µM (active). Moreover, the result in assay [3], in [4], in [5], in [6], in assay [8] and in [10] was inactive. Further, the outcome in assay [11], in [13], in assay [20], in [16] and in assay [19] was inactive.

In the case of `O=C1Nc2ccc(Cl)cc2C(c2ccccc2)=NC1O` (stereo not given), the molecule was classed as inactive in assay [20].

In the case of `CC1(C)[C@H](C(=O)O[C@H](C#N)c2cccc(Oc3ccccc3)c2)[C@@H]1C=C(Br)Br`, the outcome in [1], in assay [2], in assay [3], in assay [4], in assay [5] and in [6] was inactive. In addition, the outcome in [7], in assay [8], in assay [9], in [10], in [11] and in assay [12] was inactive. In addition, the outcome in [13], in assay [14], in assay [15], in assay [16], in [17] and in assay [18] was inactive. Further, in [19], the outcome was inactive. Moreover, the AC50 in assay [4] was 1.2 µM (active); in assay [16], 20 µM (active); in assay [17] it was 15.2 µM (active); in assay [18], 20 µM (active).
